An excerpt weighted towards active compounds, which were near 21% of everything screened.
Sm TGR inh: S. mansoni TGR enzyme inhibition. Q962Y6. purified TGR, DTNB reduction, TNB absorbance 405 nm. Potency, µM (series often up to 114 µM), hits mostly inhibitors. 3% of 360,000 active. AID 485364; also: nearly all actives have a fitted effect of over 60% in size
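First, TGR (20 nM dispensed) and NADPH were mixed with compound. Second, a 15 min room-temperature incubation followed. Third, further NADPH and then DTNB were added to start the reaction. Finally, TNB absorbance was monitored kinetically.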
Pf growth 48h: inhibits P. falciparum growth in the first generation, 48 h; P. falciparum luciferase growth in erythrocytes, 48 h; Potency, µM (doses to about 28.7 µM), actives largely listed as inhibitors; 5.9% of 310,000 active; AID 504832
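Luminescence readout; reporter = integrated firefly luciferase in P. falciparum. RBC culture at 2% hematocrit, 0.1% parasitemia final, 37 C/5% CO2; decreased signal taken as growth inhibition.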
CHX counter: counter-screen hit for Shiga toxin inhibitors, cycloheximide. cell reporter, cycloheximide protein synthesis inhibition counterscreen. max response, %. 12% of 300,000 active; in the data active = max response mostly above about 13%, no sharp cut-off; inactive = mostly below about 14%; also: read at 38.3 µM for the half of the compounds with a filed dose
Pf growth 96h: inhibits malaria parasite growth, 96 h | P. falciparum luciferase reporter growth, 96 h | Potency, µM (doses to about 28.7 µM), most hits filed as inhibitors | 6.9% of 320,000 active | AID 504834
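Parasite growth measured via integrated firefly luciferase reporter in P. falciparum. Infected erythrocytes at 2% hematocrit, 0.05% parasitemia final were treated 96 hours at 37 C under 5% CO2, and luminescence was read.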
NS1 inh: inhibitors of influenza NS1 protein function; Potency, µM (doses to about 46.1 µM); 0.4% of 270,000 active; calls by dose curve; also: actives are rising curves; nearly all actives have a fitted effect of over 50% in size
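S. cerevisiae expressing influenza A NS1, grown in glucose, washed, then diluted 1:100 into pH 6.0 -URA galactose medium with 23 nl compound. Growth recovery read as OD600; NS1-free strain serves as control.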
Shiga toxin inh: inhibitors of Shiga toxin in Vero cells | Vero cells, Shiga toxin protein synthesis inhibition reporter | AID 2315 | 9.2% of 290,000 active | inhibition, % at 38.7 µM; in the data active = inhibition mostly above about 28%, no sharp cut-off; inactive = mostly below about 43%
Large screens that a line does not name were inactive. Unless noted, calls follow the shape of the dose curve; as a rule, active = well fitted curve in the direction sought with a large enough effect; inconclusive = small, poorly fitted or top-dose-only effect, or another doubt; inactive = no such curve, though single readings can be large; an effect the other way counts as inactive or inconclusive.

Cc1cc(NC(=O)c2cc3n(n2)C(C(F)(F)F)CC(c2ccco2)N3)no1 (stereo not given)	Pf growth 96h 10.4µM (no result: Pf growth 48h)
CCc1nnc(NC(=O)NC(C)(C)C)s1	CHX counter 24 (no result: Pf growth 48h)
COCCCNC(=O)C1CCC(Cn2c(=O)c3sccc3n(C)c2=O)CC1 (stereo not given)	none (no result: Pf growth 48h, CHX counter, Pf growth 96h, NS1 inh, Shiga toxin inh)
O=C(c1nn2c(C(F)(F)F)cc(-c3ccco3)nc2c1Br)N1CCCc2ccccc21	Sm TGR inh 35µM, Pf growth 48h inconclusive
Cc1ccc(/C=c2\sc3nc(-c4cccnc4)nn3c2=O)cc1	Pf growth 96h inconclusive
O=c1cc(CSc2nnc3ccccn23)c2c(ccc3ccccc32)o1	Sm TGR inh 44.7µM
Cc1ccc(-c2nnc3sc(CCc4ccccc4)nn23)cc1	Pf growth 48h inconclusive, CHX counter 19, Shiga toxin inh 47
O=C(/C=C/c1c(Cl)nc2ccccn12)N1CCCCC1	CHX counter 38.5 (no result: NS1 inh)
CNc1ccc2nnc(C(F)(F)C(F)(F)C(F)(F)F)n2n1	none
Cc1cccc(Cc2nnc(CCC(=O)N(C)C3CCOC3)o2)c1 (stereo not given)	CHX counter 27, Pf growth 96h inconclusive, Shiga toxin inh 71
O=C(Nc1cc(S(=O)(=O)N2CCOCC2)ccc1N1CCOCC1)c1cccc(S(=O)(=O)N2CCCCC2)c1	Pf growth 48h inconclusive, Pf growth 96h inconclusive
Cc1ccc([N+](=O)[O-])cc1S(=O)(=O)N(C)C	none (no result: Sm TGR inh, Pf growth 48h, Pf growth 96h)
COc1ccc(C2=[N+](C)CCn3cccc32)c(OC)c1	Pf growth 48h 2.1µM, Pf growth 96h 1µM
CCOc1cc(/C=C2\SC(=O)N(c3ccc(O)cc3)C2=O)ccc1O	CHX counter 9.3, Shiga toxin inh 49.9
COc1cccc(NC(=O)Nc2cc(C(=O)NC(C)C)ccc2N2CC3CC(C2)c2cccc(=O)n2C3)c1 (stereo not given)	Pf growth 48h 12µM
Cc1cccc(Nc2ccc(NCc3ccccc3)nn2)c1	CHX counter 31.2, Pf growth 96h inconclusive, Shiga toxin inh 87.0 (no result: NS1 inh)
O=C(c1cnccn1)N1CCc2c([nH]c3ccccc23)C1c1cccc(Cl)c1 (stereo not given)	Pf growth 48h inconclusive, CHX counter 12, Pf growth 96h inconclusive, Shiga toxin inh 27
CC(C)Sc1nnc(NC(=O)C2CC2)s1	CHX counter 35, NS1 inh inconclusive, Shiga toxin inh active
CCn1c(=O)c2cc(C(=O)N(C)c3ccc(OC)cc3OC)sc2c2ccccc21	Pf growth 48h inconclusive, Pf growth 96h 10µM
C=CCN=C(NC#N)SC	Pf growth 48h 0.23µM
c1ccc(CN2CCC3(CC2)SSC2(CCN(Cc4ccccc4)CC2)SS3)cc1	none (no result: Sm TGR inh, Pf growth 48h, CHX counter, Pf growth 96h, Shiga toxin inh)
Nc1cc(N)nc(SCC(=O)N2CCc3ccccc32)n1	CHX counter 30, Pf growth 96h inconclusive, Shiga toxin inh 58 (no result: Pf growth 48h)
COc1ccc(/C=N/NC(=O)c2ccc[nH]2)cc1	CHX counter 29, Shiga toxin inh 77
O=C(Cc1ccccc1)c1c[nH]c(C(=O)O)c1	Pf growth 96h inconclusive
COc1ccc(/C=C(/NC(=O)c2ccco2)C(=O)NCc2ccco2)cc1OC	Pf growth 96h inconclusive
O=C1CCN(Cc2ccccc2)S(=O)(=O)c2c(F)cc(F)cc21	Sm TGR inh inconclusive (no result: CHX counter, NS1 inh, Shiga toxin inh)
CC(C)Cn1cnc2c1c(=O)n(CC(=O)NC(=O)NC(C)(C)C)c(=O)n2Cc1ccccc1	Pf growth 48h 2.9µM, Pf growth 96h inconclusive
O=C(COc1ccc(S(=O)(=O)N2CCCC2)cc1Cl)NCc1cccnc1	Pf growth 96h inconclusive
CCN(CC)CC(O)Cn1c2ccccc2c2ccccc21 (stereo not given)	Pf growth 48h inconclusive (no result: Pf growth 96h)
O=C(Nc1ccc2nsnc2c1)N1CCCCC1	CHX counter 30 (no result: Pf growth 48h)
C/C(=C\C(=O)c1ccc(Cl)s1)N(C)C	none
O/C=c1\ccc2cccc3nc(C(F)(F)F)nc1c23	Sm TGR inh 3.16µM
